According to PubChem BioAssay AID743364 (National Center for Advancing Translational Sciences (NCATS), 2014):
Calls of active or inactive are those of the source. The call rests on the fitted dose curve; in most records, active means well fitted curve in the direction sought with a large enough effect; inactive means no such curve, though single readings can be large or run the other way.

Test: qHTS profiling of inhibitors of Plasmodium falciparum (3D7) proliferation (acoustic dispense)
Conditions: P. falciparum 3D7 in erythrocytes, SYBR Green, 72 h; series mostly up to 49.8 µM; activity change: at the top concentration
From the text: Plasmodium falciparum is a virulent malarial parasite that kills 1-2 million people worldwide each year. Transmitted by mosquitoes, the sporozoite form of the parasite enters the blood stream to infect hepatocytes, where they become merozoites that infect red blood cells (erythrocytes). Within erythrocytes, merozoites begin a […] cycle of growth and division, after which the parasite is released to infect new red blood cells. Gametocytes, which form within erythrocytes as well, circulate in the bloodstream and are ingested by the mosquito, thereby completing the life cycle. To profile malarial isolates for differential chemical responses and to identify inhibitors of malarial growth, an assay that measures P. falciparum growth and replication within erythrocytes was employed. This assay uses a DNA binding fluorescent dye (SYBR Green) to detect parasite DNA following cell lysis. Because mature erythrocytes lack DNA, only Plasmodium-derived DNA is detected.
The SYBR Green viability assay was adapted from a method described previously (Plouffe et al., 2008). For screening 3 ul culture medium was dispensed into 1536 well black clear bottom plates (Aurora Biotechnologies) using a Multidrop Combi (Thermo Fisher Scientific Inc.), 23 nL of compounds in DMSO were added by an acoustic dispenser (EDC Biosystems), and 5 ul of erythrocytes infected with P. falciparum (0.3% parasitemia, 2.5% hematocrit final concentration) were added. The plates were incubated at 37 C in a humidified incubator in 5% CO2 for 72 h, and 2 ul lysis buffer (20 mM Tris HCl, 10 mM EDTA, 0.16% saponin, 1.6% triton X, 10X SYBR Green I supplied as 10,000X […] by Invitrogen) was added to each well. The plates were mixed for 25 sec with gentle shaking and incubated overnight at room temperature in the dark. The following morning, fluorescence intensity at 485(14) nm excitation and 535(25) nm emission wavelengths was measured on an EnVision (Perkin Elmer) plate reader. Plate reads were normalized relative to the control inhibitor (0.29 uM artemisinin) and vehicle (DMSO) wells present on each plate and then corrected by an algorithm using vehicle-only control plates at the beginning and end of the compound plate stack.

Compound | activity change
CC1(CN2CCC(n3c(=O)[nH]c4ccccc43)CC2)OCc2ccccc2-n2cccc21 (stereo not given) | -0.657% (inactive)
CC(=O)Nc1nc(C)c(-c2ccc(Cl)c(S(=O)(=O)NCCO)c2)s1 | -1.48% (inactive)
CN[C@@H]1C[C@H]2O[C@@](C)([C@H]1OC)n1c3ccccc3c3c4c(c5c6ccccc6n2c5c31)C(=O)N[C@H]4O | 0.201% (inactive)
CO[C@H]1C=CO[C@@]2(C)Oc3c(C)c(O)c4c(O)c(c(C=NN5CCN(C)CC5)c(O)c4c3C2=O)NC(=O)C(C)=CC=C[C@H](C)[C@H](O)[C@@H](C)[C@@H](O)[C@@H](C)[C@H](OC(C)=O)[C@H]1C | -1.61% [at 16.5 µM] (inactive)
CC[C@H]1CN2CCc3cc(OC)c(OC)cc3[C@H]2C[C@@H]1C[C@@H]1NCCc2cc(OC)c(OC)cc21 | -0.291% (inactive)
COc1cc(NCc2ccc3nc(N)nc(N)c3c2C)cc(OC)c1OC | -3.73% (inactive)
CC=C1C2C=C(C)CC1(N)c1ccc(=O)[nH]c1C2 (stereo not given) | 106% (inactive)
Cc1cnc(Nc2ccc(CN3CCOCC3)cc2)nc1Nc1cccc(S(=O)(=O)NC(C)(C)C)c1 | -2.12% (inactive)
Cn1cc(CNCC2CCN(c3ncc(C(=O)NO)cn3)CC2)c2ccccc21 | -1.05% (inactive)
CC(C)N=C(N)N=C(N)Nc1ccc(Cl)cc1 | 0.148% (inactive)
CCn1nnc2c(N3CCOCC3)nc(-c3ccc(NC(=O)Nc4ccc(C(=O)N5CCN(C)CC5)cc4)cc3)nc21 | 1.28% (inactive)
CCC(C=C[C@@H]1OC(=O)C=C[C@H]1C)=C[C@H](C)CC=CC(C)=C[C@@H](C)C(=O)[C@@H](C)[C@H](O)[C@@H](C)CC(C)=CC(=O)O | 22.5% [at 1.88 µM] (inactive)
COc1ncnc(NS(=O)(=O)c2ccc(N)cc2)c1OC | 115% (inactive)
CC1(C)N=C(N)N=C(N)N1c1ccc(Cl)cc1 | -0.763% (inactive)
CC(C)C[C@H](NC(=O)[C@H](CCc1ccccc1)NC(=O)CN1CCOCC1)C(=O)N[C@@H](Cc1ccccc1)C(=O)N[C@@H](CC(C)C)C(=O)[C@@]1(C)CO1 | 0.444% (inactive)
Cn1c(=O)c(-c2c(Cl)cccc2Cl)cc2cnc(Nc3cccc(C(=O)O)c3)nc21 | 4.94% (inactive)
C[C@H]1[C@@H](OC(=O)CCC(=O)O)O[C@@H]2O[C@@]3(C)CC[C@@H]4[C@H](C)CC[C@@H]1[C@@]24OO3 | 0.0623% (inactive)
COc1ncc(-c2ccc3nccc(-c4ccnnc4)c3c2)cc1NS(=O)(=O)c1ccc(F)cc1F | -1.7% (inactive)
CC[C@H]1OC(=O)[C@H](C)C(=O)[C@H](C)[C@@H](O[C@H]2O[C@H](C)C[C@H](N(C)C)[C@@H]2O)[C@](C)(OC)C[C@@H](C)C(=O)[C@H](C)[C@H]2N(CCCCn3cnc(-c4cccnc4)c3)C(=O)O[C@]12C | 0.612% (inactive)
CSc1cccc(Nc2ncc3cc(-c4c(Cl)cccc4Cl)c(=O)n(C)c3n2)c1 | -0.214% (inactive)

Compound | activity change
CN(C)c1ccc(C(=C2C=CC(=[N+](C)C)C=C2)c2ccc(N(C)C)cc2)cc1 | 107% (inactive)
CC(C)n1nc(-c2ccc3oc(N)nc3c2)c2c(N)ncnc21 | -2.74% (inactive)
Cn1cc(C2=C(c3c4n(c5ccccc35)CCC(CN)C4)C(=O)NC2=O)c2ccccc21 (stereo not given) | 2.82% (inactive)
FC(F)c1nc2ccccc2n1-c1nc(N2CCOCC2)nc(N2CCOCC2)n1 | 4.59% (inactive)
O[C@H](c1cc(C(F)(F)F)nc2c(C(F)(F)F)cccc12)[C@H]1CCCCN1 | 0.467% [at 23.2 µM] (inactive)
C1CCC(C(CC2CCCCN2)C2CCCCC2)CC1 (stereo not given) | 0.0017% (inactive)
C[C@@H](Oc1ccc2[nH]nc(C=Cc3cnn(CCO)c3)c2c1)c1c(Cl)cncc1Cl | -0.856% (inactive)
Cn1cnc(=N)c2[nH]cnc21 | 0.814% (inactive)
CC[C@H]1OC(=O)[C@H](C)[C@@H](O[C@H]2C[C@@](C)(OC)[C@@H](O)[C@H](C)O2)[C@H](C)[C@@H](O[C@@H]2O[C@H](C)C[C@H](N(C)C)[C@@H]2O)[C@](C)(O)C[C@@H](C)CN(C)[C@H](C)[C@@H](O)[C@]1(C)O | 5.16% (inactive)
C=CCn1c(=O)c2cnc(Nc3ccc(N4CCN(C)CC4)cc3)nc2n1-c1cccc(C(C)(C)O)n1 | -0.259% (inactive)
CCCCN(CCCC)CCC(O)c1cc2c(Cl)cc(Cl)cc2c2cc(C(F)(F)F)ccc12 (stereo not given) | 0.183% [at 23.2 µM] (inactive)
CO[C@@H]1C(N(C)C(=O)c2ccccc2)C[C@H]2O[C@]1(C)n1c3ccccc3c3c4c(c5c6ccccc6n2c5c31)C(=O)NC4=O (stereo not given in full) | 13.6% (inactive)
NC1CCC(Nc2nc(Nc3ccc(C(=O)N4CCCCC4)cc3)c3ncn(-c4cccc(F)c4)c3n2)CC1 (stereo not given) | -1.28% (inactive)
CC(C)Oc1cc(Nc2nc(N[C@@H](C)c3ccc(F)cn3)ncc2Cl)[nH]n1 | 0.271% (inactive)
CCCCCCCCCCOc1cc2c(=O)c(C(=O)OCC)c[nH]c2cc1OCC | -1.42% (inactive)
COc1cc2nc(N3CCCN(C)CC3)nc(NC3CCN(Cc4ccccc4)CC3)c2cc1OC | -2.22% (inactive)
C=CCNc1c(O)cc2c(O)c1C[C@@H](C)C[C@H](OC)[C@@H](O)[C@@H](C)C=C(C)[C@H](OC(N)=O)[C@@H](OC)C=CC=C(C)C(=O)N2 | -1.45% (inactive)
Cc1cn[nH]c1 | 0.616% (inactive)
CC[C@@]1([C@@H]2O[C@@H]([C@H]3O[C@@](O)(CO)[C@H](C)C[C@H]3C)C[C@H]2C)CC[C@H]([C@]2(C)CC[C@]3(C[C@H](O)[C@@H](C)[C@@H]([C@@H](C)[C@@H](OC)[C@H](C)C(=O)O)O3)O2)O1 | -0.944% [at 23.2 µM] (inactive)
Cc1cn(-c2cc(NC(=O)c3ccc(C)c(Nc4nccc(-c5cccnc5)n4)c3)cc(C(F)(F)F)c2)cn1 | 1.37% (inactive)
